Experimental data as given in PubChem BioAssay (NCATS).
A number with no mark means an inactive call. Calls follow the shape of the dose curve; as a rule, active = well fitted curve in the direction sought with a large enough effect; inconclusive = small, poorly fitted or top-dose-only effect, or another doubt; inactive = no such curve, though single readings can be large; an effect the other way counts as inactive or inconclusive. Results filed as inconclusive are left out.

system: NAD(P)H diaphorase (Clostridium kluyveri); experiment: Diaphorse counterscreen qHTS: Assay Interference Panel against the NCATS CANVASS Library (AID 1347362); conditions: Diaphorase enzyme, resazurin to resorufin fluorescence; series mostly up to 57.5 µM; activity change, negative = inhibition: at the top concentration
How it was run: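 Clostridium kluyveri diaphorase in PBS with 0.01% Tween-20 was preincubated 15 min at room temperature in the dark with compounds (11-point series). Resorufin fluorescence (ex 525/20, em 598/25) was read 5 min after adding resazurin/NADH.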
Also: 0% is about no effect.

| SMILES | activity change, negative = inhibition |
| --- | --- |
| CC1=CC2CC[C@@H]3[C@@H](C)C[C@H](C)[C@@H](C1)N23 (some centres undefined) | 5.7% |
| CC=C1CN(C=O)[C@H]2C[C@@H]1[C@@H](C(=O)OC)[C@@]13CCOC21Nc1ccccc13 (some centres undefined) | -14.4% |
| C[C@@H]1CC[C@@H](c2ccoc2)N2C[C@@]3(CC[C@@H]12)CS[C@@]1(CC[C@H]2[C@H](C)CC[C@@H](c4ccoc4)N2[C@@H]1O)C3 | -19.6% |
| CCN1C[C@]2(C)CC[C@@H](O)[C@]34C1[C@H](C[C@H]23)C12CCC(CC14)[C@](O)(CO)[C@H]2O (some centres undefined) | -12.4% |
| CO[C@@H](/C=C/CC/C=C/C(=O)O)[C@@H](O)[C@H](C)[C@@H](O)/C(C)=C/[C@H](C)C(=O)CCCC1CC(=O)NC(=O)C1 | -9.52% |
| CCCC[C@@H]1CC[C@H]2CCCC(CCC)N12 (some centres undefined) | -21.6% |
| C[C@]12CC(O)C3[C@@H](CCC4C[C@@H](O)CC[C@@]43CO)[C@@]1(O)CCC2C1=CC(=O)OC1 (some centres undefined) | -5.53% |
| CO[C@@H](/C=C/CC/C=C/C(=O)O)[C@@H](O)[C@H](C)/C=C(\C)[C@@H](O)[C@H](C)C(=O)CCCC1CC(=O)NC(=O)C1 | -15% |
| O=C(c1ccccc1O)c1[nH]c(Cl)c(Cl)c1-n1c(C(=O)c2ccccc2O)cc(Cl)c1Cl | -18.5% |
| CC[C@@H]1CN2CC[C@@]3(O)C(=Nc4cccc(OC)c43)[C@@H]2C[C@@H]1/C(=C\OC)C(=O)OC | -7.44% |
| c1ccc2c3c([nH]c2c1)CNCC3 | -13.5% |
| CNCCc1ccccc1 | -6.6% |
| CCCCC[C@@H]1OC(=O)[C@@H](C)N(C)C(=O)[C@H](CCCCC)OC(=O)C(C)N(C)C(=O)[C@H](CCCCC)OC(=O)[C@@H](C)N(C)C(=O)[C@H](CCCCC)OC(=O)C(C)N(C)C1=O (some centres undefined) | -17% |
| CO[C@H](c1ccccc1)[C@H]1NC(=O)C(C)NC(=O)C(C[C@@H](C)CO)N(C)C(=O)[C@@H](C(O)c2cn(C(C)(C)C3CO3)c3ccccc23)NC(=O)C(C(C)C=C(C)C)NC(=O)C(CC(C)C)N(C)C(=O)C(C(C)C)NC1=O (some centres undefined) | -16.7% [at 34.3 µM] |
| CC1=CC(=O)C2=C(C)C[C@H](O)[C@@H]3[C@H](OC(=O)[C@@H]3C)[C@@H]12 | -1.04% |
| CCN1C[C@]2(C)CC[C@H](O)[C@]34C1C(C[C@H]23)[C@@]12CC[C@H](CC14)[C@](O)(COC(=O)c1ccc(OC)c(OC)c1)[C@H]2O (some centres undefined) | -18.6% |
| CCC(=O)CCCCC[C@@H]1NC(=O)[C@H]2CCCCN2C(=O)[C@H]([C@@H](C)CC)NC(=O)[C@H](Cc2cn(OC)c3ccccc23)NC1=O | -11.2% |

target: Luciferin 4-monooxygenase (Photinus pyralis) (UniProt P08659); experiment: Firefly luciferase counterscreen qHTS: Assay Interference Panel against the NCATS CANVASS Library (AID 1347363); conditions: purified firefly luciferase, luminescence inhibition, 5 min; series mostly up to 57.5 µM; activity change, negative = inhibition: at the top concentration
Sequence (P08659 whole entry, looked up): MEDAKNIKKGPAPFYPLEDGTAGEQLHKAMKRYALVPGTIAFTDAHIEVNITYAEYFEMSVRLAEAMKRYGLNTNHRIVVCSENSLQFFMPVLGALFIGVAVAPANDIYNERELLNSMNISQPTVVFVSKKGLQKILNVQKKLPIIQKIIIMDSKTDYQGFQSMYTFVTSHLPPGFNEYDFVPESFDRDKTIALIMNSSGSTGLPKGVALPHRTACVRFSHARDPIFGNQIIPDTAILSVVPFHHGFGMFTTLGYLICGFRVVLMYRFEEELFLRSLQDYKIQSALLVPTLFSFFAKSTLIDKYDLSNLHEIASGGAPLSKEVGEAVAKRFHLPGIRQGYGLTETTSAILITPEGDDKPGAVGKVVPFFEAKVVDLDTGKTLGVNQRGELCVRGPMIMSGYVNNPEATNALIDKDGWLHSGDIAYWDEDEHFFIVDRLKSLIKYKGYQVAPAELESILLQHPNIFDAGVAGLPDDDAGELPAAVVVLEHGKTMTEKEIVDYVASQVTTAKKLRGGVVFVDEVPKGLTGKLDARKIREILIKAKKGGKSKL
How it was run: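 Purified P. pyralis luciferase was added to compounds (11-point series) preincubated 15 min at room temperature with substrate containing 0.013 mM D-luciferin and 0.013 mM ATP; luminescence was read after 5 min.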

| SMILES | activity change, negative = inhibition |
| --- | --- |
| CC1=CC2CC[C@@H]3[C@@H](C)C[C@H](C)[C@@H](C1)N23 (some centres undefined) | 2.96% |
| CC=C1CN(C=O)[C@H]2C[C@@H]1[C@@H](C(=O)OC)[C@@]13CCOC21Nc1ccccc13 (some centres undefined) | -4.35% |
| C[C@@H]1CC[C@@H](c2ccoc2)N2C[C@@]3(CC[C@@H]12)CS[C@@]1(CC[C@H]2[C@H](C)CC[C@@H](c4ccoc4)N2[C@@H]1O)C3 | -5.64% |
| CCN1C[C@]2(C)CC[C@@H](O)[C@]34C1[C@H](C[C@H]23)C12CCC(CC14)[C@](O)(CO)[C@H]2O (some centres undefined) | 3.3% |
| CO[C@@H](/C=C/CC/C=C/C(=O)O)[C@@H](O)[C@H](C)[C@@H](O)/C(C)=C/[C@H](C)C(=O)CCCC1CC(=O)NC(=O)C1 | -0.116% |
| CCCC[C@@H]1CC[C@H]2CCCC(CCC)N12 (some centres undefined) | -8.66% |
| C[C@]12CC(O)C3[C@@H](CCC4C[C@@H](O)CC[C@@]43CO)[C@@]1(O)CCC2C1=CC(=O)OC1 (some centres undefined) | -0.769% |
| CO[C@@H](/C=C/CC/C=C/C(=O)O)[C@@H](O)[C@H](C)/C=C(\C)[C@@H](O)[C@H](C)C(=O)CCCC1CC(=O)NC(=O)C1 | 0.381% |
| O=C(c1ccccc1O)c1[nH]c(Cl)c(Cl)c1-n1c(C(=O)c2ccccc2O)cc(Cl)c1Cl | -1.42% |
| CC[C@@H]1CN2CC[C@@]3(O)C(=Nc4cccc(OC)c43)[C@@H]2C[C@@H]1/C(=C\OC)C(=O)OC | -0.455% |
| c1ccc2c3c([nH]c2c1)CNCC3 | -1.54% |
| CNCCc1ccccc1 | 2.39% |
| CCCCC[C@@H]1OC(=O)[C@@H](C)N(C)C(=O)[C@H](CCCCC)OC(=O)C(C)N(C)C(=O)[C@H](CCCCC)OC(=O)[C@@H](C)N(C)C(=O)[C@H](CCCCC)OC(=O)C(C)N(C)C1=O (some centres undefined) | 3.66% |
| CO[C@H](c1ccccc1)[C@H]1NC(=O)C(C)NC(=O)C(C[C@@H](C)CO)N(C)C(=O)[C@@H](C(O)c2cn(C(C)(C)C3CO3)c3ccccc23)NC(=O)C(C(C)C=C(C)C)NC(=O)C(CC(C)C)N(C)C(=O)C(C(C)C)NC1=O (some centres undefined) | -1.16% [at 34.3 µM] |
| CC1=CC(=O)C2=C(C)C[C@H](O)[C@@H]3[C@H](OC(=O)[C@@H]3C)[C@@H]12 | 4.36% |
| CCN1C[C@]2(C)CC[C@H](O)[C@]34C1C(C[C@H]23)[C@@]12CC[C@H](CC14)[C@](O)(COC(=O)c1ccc(OC)c(OC)c1)[C@H]2O (some centres undefined) | -13.2% |
| CCC(=O)CCCCC[C@@H]1NC(=O)[C@H]2CCCCN2C(=O)[C@H]([C@@H](C)CC)NC(=O)[C@H](Cc2cn(OC)c3ccccc23)NC1=O | -0.918% |
